Screening results as filed in PubChem BioAssay.
A selection: hits, their analogues and other compounds. The true share with any hit is near 1.2%.
GCN5L2 inh: qHTS Assay for Inhibitors of GCN5L2 | Potency, µM (highest dose often 58.9 µM), for inactives: top-dose activity change, negative = inhibition, actives largely listed as inhibitors | GCN5L2 HAT assay, ThioGlo1 CoA-SH fluorescence | hit rate 0.21% among 390,000 | Histone acetyltransferase KAT2A (Homo sapiens), Q92830 | AID 504327, 2011
Target sequence (Q92830 whole entry, looked up): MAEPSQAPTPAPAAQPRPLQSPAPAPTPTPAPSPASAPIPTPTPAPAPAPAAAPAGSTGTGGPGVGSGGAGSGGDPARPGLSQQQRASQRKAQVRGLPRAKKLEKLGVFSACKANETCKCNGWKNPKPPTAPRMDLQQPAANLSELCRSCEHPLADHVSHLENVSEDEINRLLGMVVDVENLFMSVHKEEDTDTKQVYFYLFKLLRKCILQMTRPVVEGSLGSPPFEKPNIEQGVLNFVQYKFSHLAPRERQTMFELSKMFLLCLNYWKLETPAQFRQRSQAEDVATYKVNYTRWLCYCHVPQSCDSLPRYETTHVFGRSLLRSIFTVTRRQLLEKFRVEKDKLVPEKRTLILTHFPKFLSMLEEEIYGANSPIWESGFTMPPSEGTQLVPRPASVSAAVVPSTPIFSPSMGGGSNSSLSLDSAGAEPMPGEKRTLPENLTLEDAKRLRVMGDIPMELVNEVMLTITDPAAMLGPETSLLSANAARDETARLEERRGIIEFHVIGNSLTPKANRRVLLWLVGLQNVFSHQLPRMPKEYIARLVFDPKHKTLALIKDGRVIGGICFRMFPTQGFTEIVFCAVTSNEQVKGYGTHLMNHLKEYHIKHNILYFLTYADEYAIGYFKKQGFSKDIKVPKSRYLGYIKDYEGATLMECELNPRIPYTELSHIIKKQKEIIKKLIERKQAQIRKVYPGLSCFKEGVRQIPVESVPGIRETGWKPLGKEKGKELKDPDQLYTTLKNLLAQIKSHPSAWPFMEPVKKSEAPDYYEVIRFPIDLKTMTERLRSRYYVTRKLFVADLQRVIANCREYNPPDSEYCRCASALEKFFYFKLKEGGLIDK
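Compounds, pin-transferred from DMSO stocks, meet 20nM GCN5L2 for 15 min before the reaction begins with H3(1-25) peptide (75uM) and acetyl-CoA (70uM). Thiol-reactive ThioGlo1 reports CoA release over 20 min at room temperature.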
TRb SRC2 PPI: qHTS for Inhibitors of the Interaction of Thyroid Hormone Receptor and Steroid Receptor Coregulator 2. TRbeta-SRC2 peptide binding, fluorescence polarization; receptor liganded with 1 µM T3. Potency, µM (highest dose often 106 µM), for inactives: at the top dose activity change, negative = inhibition, most hits filed as inhibitors. hit rate 0.065% among 280,000. Thyroid hormone receptor beta (Homo sapiens), P10828;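 further: plate controls were bound peptide for no effect and peptide without receptor for full effect; nearly all actives have a fitted effect of over 50% in size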
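Human TRb LBD (0.6 uM) plus Texas Red-labeled SRC2 peptide (20 nM), 1uM T3, 5% DMSO, 5 hr at ambient temperature. Decreased polarization (555/632 nm) flags inhibition; data normalized to free and bound peptide controls.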
TexasRed fluor: Total Fluorescence Counterscreen for Inhibitors of the Interaction of Thyroid Hormone Receptor and Steroid Receptor Coregulator 2. TRb/SRC2 Texas Red total fluorescence interference. Potency, µM (highest dose often 106 µM), without a hit: at the top dose fluorescence change, negative = quenching. hit rate 0.29% among 280,000. AID 1479, 2009; active means well fitted curve in either direction with a large enough effect; inconclusive means small, poorly fitted or top-dose-only effect
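Human TRb ligand-binding domain at 0.6 uM with 20 nM Texas Red SRC2 peptide in Tris buffer containing 1 uM T3 and 5% DMSO, incubated with compound 5 h at ambient temperature. Total fluorescence (555/632 nm) calculated as parallel + 2 × perpendicular.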
GoLoco inh red: qHTS Assay for Inhibitors of RGS12 GoLoco Motif Activity (Red Fluorophore); Guanine nucleotide-binding protein G(i) subunit alpha-1 (Homo sapiens), P63096; Gai1:RGS12 GoLoco peptide FP, rhodamine, 10 min; Potency, µM (top dose mostly 61.6 µM), for inactives: top-dose activity, negative = inhibition, most hits filed as inhibitors; hit rate 0.44% among 230,000; active means well fitted inhibition curve with a large enough effect, not every such curve was filed as active; inactive means no such curve, though single readings can be large or run the other way; further: nearly all actives have a fitted effect of over 30% in size
VDR inh: Inhibitors of the vitamin D receptor (VDR): qHTS | VDR-SRC2-3 peptide fluorescence polarization, 2 h | Vitamin D3 receptor (Homo sapiens), P11473 | hit rate 0.93% among 400,000 | Potency, µM, for inactives: max response, negative = inhibition, usual class: inhibitors | AID 504847, 2011
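Compounds are added to VDR with labelled SRC2-3 coactivator peptide and held 2 h at room temperature. Inhibition of the VDR–peptide interaction is then read as a change in fluorescence polarization.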
* marks the source's active call; other numbers are inactive results; [ ] = another dose, or the depositor's remark. Unless noted, the call rests on the fitted dose curve; in most records, active means well fitted curve in the direction sought with a large enough effect; inconclusive means small, poorly fitted or top-dose-only effect, or another doubt; inactive means no such curve, though single readings can be large; an effect the other way counts as inactive or inconclusive. Unless noted, on the % scale 0 is the no-effect control and ±100 the full control effect; potency means the concentration at half of the fitted maximal effect.

What do the screens show for `CC(=O)n1cc(N(C(=O)CCl)c2ccccc2)c2ccccc21`?
GCN5L2 inh: 0%; TRb SRC2 PPI: 0%; TexasRed fluor: -2%; GoLoco inh red: 1%; VDR inh: inconclusive

How did CC(=O)c1coc2c1cc(O)c1ccccc12 do in these assays?
GCN5L2 inh: -6%; TRb SRC2 PPI: -6%; TexasRed fluor: -3%; GoLoco inh red: 11%; VDR inh: 8%

What do the screens show for `COc1ccc(CCNc2nc(C)c(C(C)=O)s2)cc1OC`?
GCN5L2 inh: inconclusive; VDR inh: 40µM*

What do the screens show for `COc1ccc([N+](=O)[O-])cc1N(CC(=O)N1CCN(Cc2ccccc2)CC1)S(C)(=O)=O`?
GCN5L2 inh: 1%; VDR inh: 50µM*

Results for COC(=O)[C@@H]1[C@@H](O)[C@]2(O)c3ccccc3O[C@]2(c2ccccc2)[C@H]1c1ccccc1 ?
TRb SRC2 PPI: -3%[11.2 µM]; TexasRed fluor: -2%[11.2 µM]

What do the screens show for `CC1=NN(c2ccccc2)C(=O)/C1=C/C=C/C=C/N(C)C`?
GCN5L2 inh: -17%; TRb SRC2 PPI: 4%; TexasRed fluor: 1%; GoLoco inh red: 241%; VDR inh: -5%

Results for O=C(NCCc1ccccc1)c1nnc(Cc2cccc(F)c2)o1 ?
GCN5L2 inh: -8%; TRb SRC2 PPI: -23%; TexasRed fluor: 0.0056µM*[quencher]; VDR inh: 13%

What do the screens show for `Cn1ncc(S(=O)(=O)Cc2ccccc2)c(Br)c1=O`?
GCN5L2 inh: -20%; VDR inh: inconclusive

Results for CCSc1ccc2cc(OC)ccc2[n+]1CC ?
GCN5L2 inh: inconclusive; TRb SRC2 PPI: 2%; TexasRed fluor: -3%; GoLoco inh red: 2.5µM*; VDR inh: -11%

What do the screens show for `c1ccc(-c2csc3nnc(SCc4ccc5c(c4)OCO5)n23)cc1`?
GCN5L2 inh: 0%; TRb SRC2 PPI: 12%; TexasRed fluor: -1%; GoLoco inh red: 4%; VDR inh: 79µM*

Results for C=CCN1C(=O)/C(=c2\sc3nc(=O)c(Cc4ccccc4Cl)nn3c2=O)c2ccccc21 ?
GCN5L2 inh: -19%; TRb SRC2 PPI: -3%; TexasRed fluor: -5%; GoLoco inh red: -12%; VDR inh: 35µM*

Results for CSc1ccc(/C=C2/C(C)=C(CC(=O)O)c3cc(F)ccc32)cc1 ?
GCN5L2 inh: inconclusive; TRb SRC2 PPI: 3%; TexasRed fluor: 0%; GoLoco inh red: -1%; VDR inh: 45µM*

What do the screens show for `O=C(CCN1C(=O)/C(=C/c2ccc(Cl)cc2)SC1=S)Nc1cccc(C(=O)O)c1`?
GCN5L2 inh: -4%; VDR inh: -10%

How did COC1CCN(C(=O)c2ccc3oc(Cc4ccc(Cl)cc4)nc3c2)CC1 do in these assays?
GCN5L2 inh: 0%; VDR inh: -9%

How did O=C(O)C(Cl)(c1ccccc1)c1ccccc1 do in these assays?
GoLoco inh red: 5%[14.2 µM]

Results for Clc1ccc(N=c2ssnc2Cl)cc1 ?
GCN5L2 inh: 14µM*; TRb SRC2 PPI: -13%; TexasRed fluor: 1%; GoLoco inh red: -2%; VDR inh: 25µM*

Results for O=C(Cn1c(-c2cccs2)cc2ccccc21)NCCCN1CCN(c2ccc(F)cc2)CC1 ?
GCN5L2 inh: -6%; TRb SRC2 PPI: inconclusive; TexasRed fluor: 63µM*[quencher]; VDR inh: 8%

How did O=C(O)/C=C/C(=O)Nc1ccc(OC(F)(F)F)cc1Br do in these assays?
GCN5L2 inh: -8%; TRb SRC2 PPI: 32µM*; TexasRed fluor: -8%; GoLoco inh red: -2%; VDR inh: 0%

How did C/C(=N/O)[C@@H]1C[C@H](CC(=O)O)C1(C)C do in these assays?
GoLoco inh red: -9%[14.2 µM]

Results for CC(COc1ccc(/C=C/c2ccccc2)cc1)[N+](C)(C)C (configuration not stated) ?
GCN5L2 inh: inconclusive; TRb SRC2 PPI: 1%; TexasRed fluor: -6%; GoLoco inh red: 10µM*; VDR inh: 6%

What do the screens show for `Cc1noc(C)c1-c1nc(NCc2ccccc2)c2ccccc2n1`?
GCN5L2 inh: 25µM*; GoLoco inh red: 2%; VDR inh: 35µM*

How did C=Cc1ccc(P(c2ccccc2)c2ccccc2)cc1 do in these assays?
TRb SRC2 PPI: 11%[201 µM]; TexasRed fluor: 3%[201 µM]

What do the screens show for `CNc1ncncc1-c1ccccc1C`?
GCN5L2 inh: 0%; GoLoco inh red: 8%; VDR inh: 71µM*

What do the screens show for `O=c1cc(-c2ccccc2Cl)oc2c(NS(=O)(=O)c3cc(Cl)cc(Cl)c3O)ccc(O)c12`?
GCN5L2 inh: 32µM*; TRb SRC2 PPI: inconclusive; TexasRed fluor: inconclusive; GoLoco inh red: -8%; VDR inh: 32µM*

What do the screens show for `CCOCCOC(=O)C1=C(C)Nc2ccc(C)cc2S1`?
GCN5L2 inh: -7%; TRb SRC2 PPI: 3%; TexasRed fluor: -7%; GoLoco inh red: 38%; VDR inh: 89µM*

How did CC(C)(C)c1ccc(C(=O)N2CCNCC2)cc1 do in these assays?
GCN5L2 inh: -2%; TRb SRC2 PPI: -9%; TexasRed fluor: -1%; GoLoco inh red: 3%; VDR inh: -7%

Results for C=C(C)C(=O)N1CC2(CC(c3cccc(NC(=O)/C=C\C=C/C)c3)=NO2)C[C@H]1C(N)=O (some centres not stated) ?
GCN5L2 inh: 0%; TRb SRC2 PPI: 6%; TexasRed fluor: 2%; GoLoco inh red: -19%; VDR inh: 89µM*

What do the screens show for `CNC(=O)c1ccc(Nc2nc(-c3ccccc3)nc3ccccc23)cc1`?
GCN5L2 inh: -19%; VDR inh: 8%

How did CNC(=O)c1nnsc1S(=O)(=O)c1ccc(Cl)cc1 do in these assays?
GCN5L2 inh: inconclusive; TRb SRC2 PPI: 4%; TexasRed fluor: -4%; GoLoco inh red: -19%; VDR inh: 10µM*

What do the screens show for `O=c1[nH]cnc2c1C(c1ccccc1)c1c(nc[nH]c1=O)O2`?
GCN5L2 inh: -2%; VDR inh: -11%
